High-throughput results: PubChem BioAssay, Fisher Drug Discovery Resource Center
NPYLR7 ag: activates Aedes aegypti NPYLR7 receptor; HEK293T NPYLR7/Galpha15, GCaMP6s calcium fluorescence; activation, % at 10 µM; 0.15% of 270,000 active; AID 1259423; in the data active = activation above about 40%;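 also: 0% = vehicle and 100% = reference agonist at the receptor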
hcGAS lum: inhibitors of human cGAS; inhibition, % at 12.5 µM; 0.081% of 290,000 active; recombinant h-cGAS, ATP depletion, Kinase-Glo luminescence; Q8N884;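 also: 0% = vehicle reaction and 100% = reaction without DNA for no activity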
Target sequence (Q8N884 whole entry, looked up): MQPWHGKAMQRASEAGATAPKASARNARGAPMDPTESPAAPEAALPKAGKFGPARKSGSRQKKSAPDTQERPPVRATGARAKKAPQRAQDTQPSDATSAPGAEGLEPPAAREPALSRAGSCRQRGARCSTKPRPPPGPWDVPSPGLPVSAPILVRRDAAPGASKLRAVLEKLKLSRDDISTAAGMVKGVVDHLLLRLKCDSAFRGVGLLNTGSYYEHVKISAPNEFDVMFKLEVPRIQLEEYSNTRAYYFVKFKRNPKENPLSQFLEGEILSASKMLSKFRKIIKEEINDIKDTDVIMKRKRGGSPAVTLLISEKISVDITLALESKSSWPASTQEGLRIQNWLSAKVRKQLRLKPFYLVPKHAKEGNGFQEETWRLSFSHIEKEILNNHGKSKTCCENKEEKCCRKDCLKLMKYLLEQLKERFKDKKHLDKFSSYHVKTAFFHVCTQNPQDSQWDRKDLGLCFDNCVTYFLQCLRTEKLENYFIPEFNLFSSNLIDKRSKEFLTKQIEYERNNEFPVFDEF
mcGAS lum: mouse cGAS inhibition by luminescence | Q8C6L5 | recombinant cGAS, Kinase-Glo ATP depletion luminescence | inhibition, % at 12.5 µM | 0.15% of 160,000 active;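 also: 0% = negative control wells and 100% = reference inhibitor with no enzyme activity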
Starred values were filed as active, the others as inactive; . = not tested or not shown; ! = not active in a repeat. Compounds with a hit are over-represented: about 0.24% of the library has one in this group of screens. Rule as the data show it, unless noted: active = inhibition above about 40%; inactive = the rest.

SMILES | NPYLR7 ag | hcGAS lum | mcGAS lum
C=CC(=O)N1CCN(c2nc3ccccc3nc2C(=O)OCC)CC1 | 12 | -10 | -4
CC(C)NC[C@@H](O)c1ccc(O)c(O)c1 | 32 | -8 | -6
CCSc1nnc(-c2ccccc2NC(=O)Cc2cccc(F)c2F)c(=O)[nH]1 | . | -3 | .
Cc1ccoc1C(=O)NC(c1ccc(F)cc1)c1nccn1C (stereo not drawn) | 2 | -10 | -7
CCN1c2ccccc2Sc2cc(C=O)ccc21 | 8 | 0 | .
O=C1N=c2ccc(F)cc2=C1c1sc(=S)[nH]c1O | -1 | 15 | 100*
Cc1nccn1CC(C)CNC(=O)N1CCC(C(C)C)CC1 (stereo not drawn) | 6 | -12 | 68*
CC(=O)c1ccc2c(c1)[C@@H]1C=CC[C@@H]1[C@H](c1cc3c(cc1Br)OCO3)N2 | 11 | -11 | -2
COc1ccc(-c2cccc(-c3ccc(NC(=O)c4oc5ccccc5c4C)cc3)n2)cc1 | 43* | -3 | -6
COc1ccccc1-c1cc(C(=O)N2CCc3ccccc3C2)nc2cc(C(C)(C)C)nn12 | -2 | 6 | 84*
COCCCn1c(C)cn2c3c(=O)n(Cc4ccc(Cl)cc4)c(=O)n(C)c3nc12 | 12 | -9 | .
CC(=O)Nc1ccc2c3c(cccc13)C(=O)N(c1ccccc1)C2=O | -1 | -6 | -5
CCCN(CC(=O)N(CCc1c[nH]c2ccccc12)Cc1ccc(Cl)c(Cl)c1)C(=O)c1cccc([N+](=O)[O-])c1 | 9 | -5 | -5
O=C(NN=Cc1ccccc1C(F)(F)F)c1ccco1 | -2 | -2 | -1
N#Cc1ccc([N+](=O)[O-])c(O)c1 | -7 | 3 | .
O=C(CN1CCc2ccccc2C1)NCC1CCN(c2ccccc2)C1 (stereo not drawn) | -2 | -13 | .
COCc1cc(C)nc(OCC(=O)N/N=C\c2cc(Br)cc(I)c2O)c1C#N | 0 | -1 | 1
CCCN=Cc1c(-c2ccccc2)[nH]n(-c2nc3ccccc3s2)c1=O | 2 | 54* | -2
COc1ccc(/C=C2\Oc3c4c(cc(C)c3C2=O)OCN(CC2CCCO2)C4)cc1OC (stereo not drawn) | 15 | 1 | 3
CC(C)OCCCNC(=O)CCc1cc2c(n1-c1ccc(Cl)cc1)-c1ccccc1OC2 | 3 | -7 | -11
CCN1CCc2cc(OC)c(OC)cc2C1C(C)NC(=O)c1cccc(Cl)c1 (stereo not drawn) | -1 | -6 | -7
NC(=O)c1cnc(Sc2ccc3[nH]c(=O)oc3c2)c(Cl)c1 | 16 | -8 | -15
N#Cc1cc(C(=O)c2cc(Cl)cc(Cl)c2O)cn(-c2nccs2)c1=O | 135* | -1 | .
CC(C)NC(=O)C(C#N)=Cc1ccc(O)cc1 | 4 | 7 | 2
COc1cccc(C(=O)Oc2ccc3c(c2)O/C(=C\c2ccc(C)o2)C3=O)c1 | -6 | 0 | -1
SMILES | NPYLR7 ag | hcGAS lum | mcGAS lum
COc1cc(C)c2c(c1C=O)Oc1c(c(C)c(O)c3c1C(O)OC3=O)OC2=O (stereo not drawn) | -13 | 70* | 41*
Cc1cccc(N2C(=O)c3cccc4c(N)ccc(c34)C2=O)c1 | 77 | 4 | -1
CCC1=NN2C(=N)/C(=C\c3ccc(OC)c(OC)c3OC)C(=O)N=C2S1 | -2 | -2 | 44*
O=C(NCCC12CC3CC(CC(C3)C1)C2)c1ccc2c(=O)n3c(nc2c1)CCCCC3 | 6 | 3 | .
O=C(Cc1ccc2c(c1)CCC2)NCC1CCN(c2ccccc2)C1 (stereo not drawn) | 49* | 1 | 0
O=C(O)c1ccccc1OP(=O)(O)O | -10 | 5 | 61*
CC1CCCC(OC(=O)c2cccc(S(=O)(=O)N(C)C)c2)C1 (stereo not drawn) | 1 | -3 | .
COc1ccc(Nc2nc(N3CCN(c4ccccc4F)CC3)nc3[nH]ncc23)cc1 | 2 | -14 | .
CNC(=O)c1cnc(/C=C/c2csc(-c3ccsc3)n2)[nH]c1=O | 67* | 2 | .
O=C(Nn1c(O)c(C=C2C=Nc3ccccc32)sc1=S)c1ccccc1[N+](=O)[O-] | 12 | -5 | -5
COc1ccc([N+](=O)[O-])cc1NC(=O)C1CCCC1 | -1 | -10 | -1
O=C(c1cc(F)c(Cl)cc1Cl)N(CC1CCCO1)CC1CCCO1 (stereo not drawn) | 9 | -9 | .
CC1(C)CC(NC(=O)CCc2nnc(Cc3cccc(C(F)(F)F)c3)o2)CCO1 (stereo not drawn) | 23 | -8 | .
O=C(C=Cc1ccccc1OC(F)F)c1ccc(F)cc1 | -2 | -5 | 43*
O=c1[nH]c2c(Br)c(Br)c(Cl)cc2o1 | -2 | -1 | 90*
Cc1ccc(N(CCC#N)C(=O)CN2CCCc3ccccc32)cc1C | 22 | -6 | -17
CCOc1cc(/C=C2/Oc3cc(O)ccc3C2=O)cc(Cl)c1OCC(=O)N(C)C | 150* | -5 | .
CCn1cc(C(=O)O)c(=O)c2cnc(N3CCNCC3)nc21 | 70*! | -4 | -7
O=C(O)c1ccc2c(c1)C1C=CCC1C(c1ccc(Br)cc1)N2 (stereo not drawn) | -7 | 77* | 100*
C#CCOCC(O)CN(Cc1ccc2c(c1)OCO2)Cc1cc(C)ccc1C (stereo not drawn) | 23 | 0 | -4
CC(C)(C)C1CCc2sc(C(=O)NN3C(=O)NC4(CCCCC4)C3=O)cc2C1 (stereo not drawn) | -1 | 14 | .
COC(=O)c1c(C)c2c(c(C)c1O)OC(=O)c1c(C)c(Cl)c(O)c(Cl)c1O2 | -1 | 22 | -2
Cc1cc(C)n(-c2ccc(-n3ccnc3-c3ccc(CO)o3)cc2)n1 | -5 | -6 | .
O=C(O)CCc1nnc(SCc2ccc(F)cc2)[nH]c1=O | 11 | -3 | .
O=c1nc2sc3[nH]c(=O)sc3cc-2s1 | 244* | 6 | 46*
SMILES | NPYLR7 ag | hcGAS lum | mcGAS lum
COc1cccc(OC)c1OCCCOc1ccc(Br)cc1Cl | -6 | -5 | .
CN=c1scc(-c2ccc3c(c2)OCCO3)n1N=Cc1c[nH]c2ccccc12 | 5 | -7 | .
COc1ccc2nc(NC(=O)/C=C/c3ccc(Br)cc3)sc2c1 | -6 | 5 | -6
CCOC(=O)c1c(N2CCCC2=O)sc(C)c1CC | 1 | -8 | .
Cc1c(NC(=O)COC(=O)C(C#N)=Cc2ccc(N(C)C)cc2)c(=O)n(-c2ccccc2)n1C | 50* | -5 | -6
Cn1nc(-c2ccc(F)cc2)nc2c(=O)n(C)c(=O)nc1-2 | 2 | 26 | 67*
CN1C(=S)N(c2ccc3c(c2)OCO3)C(=O)/C1=C\c1cccc(OCCO)c1 | 34 | -1 | -3
CCOc1ccc(OCC(=O)NCc2nnnn2-c2ccc(OCC)cc2)cc1 | 7 | -4 | -5
COc1ccc(Oc2ncccc2NC(=O)N2CCc3ccccc32)cc1 | 4 | -6 | .
CC(=O)C1=C(O)C=C2Oc3c(C(C)=O)c(O)c(C)c(O)c3C2(C)C1=O (stereo not drawn) | 1 | 78* | 86*
COc1cc(C=C(C#N)C(N)=O)cc(OC)c1O | 24 | 9 | .
CC(C)(C)C1CCc2sc(C(=O)N3CCNC(=O)C3)cc2C1 (stereo not drawn) | 6 | -11 | 93*
CCN1C(=O)/C(=C\C=C2/Sc3ccccc3N2CC)N(c2ccccc2)C1=S | -2 | -5 | -4
Cc1cc(C)nc(SCc2cc(=O)c(OC(=O)Cc3ccc([N+](=O)[O-])cc3)co2)n1 | -11 | -6 | 9
COc1ccc(-n2nnnc2CNS(=O)(=O)c2ccc(OC)cc2)cc1 | 4 | -3 | -6
